BioA inh = M. tuberculosis BioA enzyme inhibitors, primary screen, biochemical, plate reader, single point, HTS | 7,8-diaminopelargonic acid synthase BioA (Mycobacterium tuberculosis) | purified M. tuberculosis BioA enzyme | inhibition, % at 9.99 µM | actives 0.096% (n = 360,000); in the data active = inhibition above about 40%
Mtb hypoxia rep = PubChem AID 1159583; fluorescence inhibition, % (no concentration beside the values); actives 0.1% (n = 300,000); M. tuberculosis hypoxia-regulated fluorescent reporter, fluorescence; in the data active = fluorescence inhibition mostly above about 23%, no sharp cut-off; inactive = mostly below about 17%
FadD28 FP inh = inhibitors of FadD28 bisubstrate probe binding, primary screen, biochemical, fluorescence polarization, single point; inhibition, % at 12.5 µM; Mycobacterium tuberculosis FadD28 fatty-acid-AMP ligase; actives 0.22% (n = 360,000); AID 588549, 2011; in the data active = inhibition above about 8.5%, passing the limit was not always enough
SARS 3CLpro inh = SARS-CoV 3CLpro protease inhibitors, primary screen, biochemical, quenched FRET; Replicase polyprotein 1ab (Severe acute respiratory syndrome coronavirus), P0C6X7; recombinant SARS-CoV 3CLpro, quenched FRET peptide cleavage; inhibition, % at 6 µM; actives 0.14% (n = 290,000); in the data active = inhibition above about 12%
DUSP3 inh = VHR1 phosphatase inhibitors, primary screen, biochemical, absorbance, uHTS | actives 0.52% (n = 290,000) | Dual specificity protein phosphatase 3 (Homo sapiens), P51452 | recombinant VHR phosphatase, pNPP absorbance | AID 1654, 2009 | inhibition, % at 13.3 µM; in the data active = inhibition above about 50%
Target sequence (P51452 whole entry, looked up): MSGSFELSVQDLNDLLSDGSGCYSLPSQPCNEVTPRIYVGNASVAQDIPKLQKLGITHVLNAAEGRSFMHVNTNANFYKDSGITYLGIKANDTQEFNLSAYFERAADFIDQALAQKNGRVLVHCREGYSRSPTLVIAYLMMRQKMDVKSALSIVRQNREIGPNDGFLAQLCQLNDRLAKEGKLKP
* hit, by the source's call; u = inconclusive; x = not tested or not shown. Shown are actives, neighbours in structure and some others; about 0.7% of the full set was active somewhere.

SMILES	BioA inh	Mtb hypoxia rep	FadD28 FP inh	SARS 3CLpro inh	DUSP3 inh
CC(C)CN1CCC(=O)N(C(COc2ccccc2)c2ccccc2)CC1 (centres undefined)	x	7	x	x	x
CN1C(=O)N(C)C(=O)C2(Cc3cc(N)ccc3N3CCN(c4ccccc4F)CC32)C1=O (centres undefined)	x	x	x	2	15
CCCCCCCCCCCCCCC(O)C[N+](C)(CCO)CCO (centres undefined)	x	x	17*	x	x
COC(=O)C1CC2CCC(O)CC2N1Cc1ccc(C)s1 (centres undefined)	x	2	x	x	x
Cn1c(=O)[nH]c(=O)c2c1nc(SCC(N)=O)n2Cc1cccc(Br)c1	0	1	0	2	52*
CCCCc1cc(=O)oc2c(CN(CC)CC)c(O)c(Cl)cc12	0	9	-2	1	52*
CC(C)C(NC(=O)NCc1cccs1)C(=O)O (centres undefined)	x	-2	x	x	x
CCOC(=O)N1CCC(NC(=O)c2cccn3c(=O)c4cc(Br)ccc4nc23)CC1	1	1	-5	1	84*
Brc1ccc(N/N=C(/N=Nc2nn[nH]n2)c2ccccc2)cc1	x	x	13*	5	7
CSc1ncccc1C(=O)OCC(=O)c1cccc(Br)c1	x	-10	-3	4	2
CC(/C=C1\SC(=S)N(NC(=O)c2ccc(C)cc2)C1=O)=C\c1ccccc1	-1	8	1	0	20
O=C1Nc2ccccc2C1=NN=Cc1ccc(-c2ccc([N+](=O)[O-])cc2)o1	x	17	x	x	x
CC(=O)N1CCCc2cc(S(=O)(=O)N3CCCC(C(=O)Nc4cccc(C)c4)C3)ccc21 (centres undefined)	-1	-1	0	-2	54*
CC(=O)c1ccc(C(=O)N2CCCC(C(=O)c3cc(F)ccc3F)C2)s1 (centres undefined)	38	16	-1	2	12
COc1ccc(C2=CSC(/N=C/c3ccc(F)cc3)=NN2)cc1	1	x	0	3	11
CCOc1ccccc1CN1CCNC(=O)C1CC(=O)NCCCn1cccn1 (centres undefined)	-6	5	1	-1	51*
COc1ccc(-c2cc(C#N)nc(N3CCN(c4ccccc4)CC3)n2)cc1	2	1	-2	-2	53*
COc1ccccc1NS(=O)(=O)c1cccc(-n2c(O)c(C=Nc3ccccc3C(=O)O)c3ccccc3c2=O)c1	-2	11	20*	7	0
COc1ccc(CN2CCOCCOCCOCC2)cc1	x	13	-1	-4	-3
CCC1CCCCN1CCCNC(=O)c1cn(CC)c2ccc(S(=O)(=O)N(C)C3CCCCC3)cc2c1=O (centres undefined)	8	-7	-4	-2	51*
COc1ccc(-n2ccc(=O)c(C(=O)Nc3ccc(S(=O)(=O)Nc4nccs4)cc3)n2)cc1	2	10	0	-6	58*
CCOc1ccc2nc3cc(N=Nc4ccc(N)nc4N)ccc3c(N)c2c1	x	x	25*	x	x
CCCCCCC(=O)Nc1cc2c(C)cc(=O)oc2cc1C	-1	x	-3	2	4
CCc1cccc(NC(=O)C2CCCN(c3cnccn3)C2)c1 (centres undefined)	1	3	-4	1	7
CC(=NNC(=O)c1cccnc1)c1cccc([N+](=O)[O-])c1	x	7	x	x	x
SMILES	BioA inh	Mtb hypoxia rep	FadD28 FP inh	SARS 3CLpro inh	DUSP3 inh
CCN1CCSc2ccc(C(=O)NCc3ccc(OC(C)C)cc3)cc21	0	-1	0	3	53*
Cc1cnc(C(=O)OCC(=O)Nc2cccc3ccccc23)cn1	0	26*	-4	x	x
CC(=O)NCC(=O)NC1CC(C)(C)Cc2c1cnn2-c1ccccc1 (centres undefined)	-1	-3	-3	-5	12
Cc1c(C(=O)N(CCO)Cc2ccccc2)oc2c(F)cccc12	1	11	-4	-3	56*
CCOc1ccc(C(C(=O)Nc2ccc(F)cc2)N(C(=O)Cn2nnc3ccccc32)C2CC2)cc1 (centres undefined)	8	8	-5	5	10
COc1ccc(C2=CSC(N=Cc3ccc(F)cc3)=NN2)cc1	x	39*	x	x	x
COc1ccc(CCNc2c(C)c(C)nc3ncnn23)cc1	-2	11	0	-1	54*
C#CCOCCOCCOCCNc1nc(N2CCN(C(=O)Cn3cc(CCCN=C(N)N)nn3)CC2)nc(N2CCN(C(=O)C(C)n3cc(CCCN=C(N)N)nn3)CC2)n1 (centres undefined)	x	1	x	x	x
Cc1noc(C)c1NC(=O)Nc1ccc2c(c1)C(=O)N(C(C)CO)CC(C)C(CN(C)C(=O)NC1CCCCC1)O2 (centres undefined)	x	6	x	x	x
CCOc1ccc(C=NNc2ccc(S(=O)(=O)Nc3ccccc3C(=O)O)cc2[N+](=O)[O-])cc1OC	x	19	u	x	x
O=C(O)C(Cc1ccccc1)N1C(=O)/C(=C/C=C/c2ccco2)SC1=S (centres undefined)	2	15	39*	3	113
CC(=NNC(=O)c1ccc(CN2CCc3ccccc3C2)cc1)c1ccccc1O	x	16	x	x	x
O=C(COn1nnc2ccc(S(=O)(=O)N3CCOCC3)cc21)Nc1c(F)c(F)c(F)c(F)c1F	1	4	-3	2	21
O=C1C2C3C=CC(C3)C2C(=O)N1N=Cc1ccc(-c2ccccc2[N+](=O)[O-])o1 (centres undefined)	x	3	x	x	x
O=C(CN1C(=O)c2ccccc2C1=O)N(CCO)Cc1ccccc1	0	-2	22*	3	40
Nc1ccc(C2(c3ccc(N)cc3)c3ccccc3-c3ccccc32)cc1	x	50*	-2	2	7
CCOC(=O)c1c(NC(=O)CN2C(=O)N(C)C3(CCCCC3)C2=O)sc(C(=O)N(C)C)c1C	2	25*	-3	x	x
O=C(COC(=O)c1ccccc1NCCO)NCC1CCCCC1	-1	31*	0	x	x
CCc1cccc2c(C(=O)COC(=O)c3cccc(S(=O)(=O)N(C)C4CCCCC4)c3)c[nH]c12	x	7	22*	2	4
O=c1c2ccccc2nc2c3ccccc3c(NCCN3CCOCC3)nn12	x	-7	x	-2	16
CSc1ncccc1C(=O)OCC(=O)c1ccc[nH]1	-2	22*	-2	x	x
O=C(O)CCC(=NNC(=O)c1cccs1)c1ccccc1	x	-3	x	x	x
COc1ccc(OC)c(N2C(=O)NC(=O)/C(=C/c3ccc([N+](=O)[O-])s3)C2=O)c1	4	4	21*	2	-37
CCOC(=O)N1CCC(N2CCN(S(=O)(=O)c3ccc(NC(C)=O)cc3)CC2)CC1	0	6	-1	4	15
CCOC(=O)c1c(-c2ccc(C)s2)csc1NC(=O)c1cccs1	-2	9	17*	4	4
SMILES	BioA inh	Mtb hypoxia rep	FadD28 FP inh	SARS 3CLpro inh	DUSP3 inh
CC(C)(C)C1CCC(=O)N(C(CN=[N+]=[N-])Cc2ccccc2)CC1 (centres undefined)	x	2	x	x	x
COc1ccc(N2CCN(C(=O)CN3C(=O)NC(C)(c4ccc5ccccc5c4)C3=O)CC2)cc1 (centres undefined)	-3	1	2	x	x
COc1ccc(N)cc1NC(=O)CN1CCCC1	0	9	1	2	59*
COc1ccc(N2CCN(C3CCCN(Cc4ccc(F)cc4Cl)C3)CC2)cc1 (centres undefined)	0	-1	-2	1	51*
O=C1C(Cc2ccccc2)NCCCCC(c2ccco2)N1Cc1ccccc1 (centres undefined)	x	8	x	x	x
CCOc1ccc(N=C2NC(=O)SC2=Cc2ccc(O)cc2)cc1	x	5	x	x	x
CCOC(=O)C1=C(N)n2c(sc(=Cc3cccnc3)c2=O)=C(C(=O)OC)C1c1cccnc1 (centres undefined)	x	2	x	x	x

Screens deposited in PubChem by several laboratories.
